# ± gives the standard deviation.
# Tested on: MILI (PIWIL2) piRISC loaded with L1MC piRNA (26 nt)
# Assay: pre-steady-state target cleavage rate (min^-1); guide: L1MC piRNA 5'p-UAACUAAAUACUAUGCAAGCUGUAGG; MIWI and MILI are mouse PIWI proteins and EfPiwi is from a freshwater sponge; tags in brackets are library labels; higher = faster piRNA-guided slicing of the target
# Conditions: auxiliary factor: 500 nM mouse GTSF1
# Outline: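 At 33 °C in HEPES–potassium acetate buffer, a transcribed, DNA-blocked target RNA library […] was exposed for 0–8 or 0–960 min to 1 nM active affinity-purified piRISC carrying a single synthetic guide, with or without 500 nM GTSF1 partner protein. Uncleaved targets were sequenced and normalised to depth and to weakly complementary targets. With three trials pooled and k3 capped at 0.0001 min^-1, a burst-and-steady-state fit produced the pre-steady-state cleavage rate.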
# 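Further: 1 nM active piRISC with 0.1 nM target library at 33 °C single turnover.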
row,Sequence,pre-steady-state target cleavage rate
1,UCCUGGUACAGCUUGCAUAGUAAAAACAAA,0.0104 ± 0.0051
2,UCCUGGAUGUCCUUGCAUAGUAAUUACUUA,0.0143 ± 0.0067
3,UCCUGGAUGUCCUUGCUAUGUAUUUAGUUA,0.00552 ± 0.0044
4,UCCUGGAACAGCUUGCAUAGUUUUUACUUA,0.0363 ± 0.011
5,UCCUCCUACAGCUACGAUAGUAUUUACAAA,0.0587 ± 0.019
6,UCCUGGAUCUCCUUGCAUAGUAUUUACAAA,0.0872 ± 0.018
7,UCCUGGAUCAGCUUGCAUAGUUUUAGUUA,0.00374 ± 0.0036
8,UCCUGCUACAGCAACCAUAGUAUUUAGUUA,0.305 ± 0.04
9,UCCUGCUACAGCUUGCAAUGUAUUUACAAA,0.0477 ± 0.014
10,UCCUCCUACAGCUUGCAAUGUAUUUAGUAA,0.0921 ± 0.012
11,UCCUCCUACAGCUUGCAUAGUUAAAUCAAA [g10:g26:cont:t1A],0.0191 ± 0.0072
12,UCCUGCUACAGCUUGCAUAGUAUUUAGAAA,0.157 ± 0.032
13,UCCUGGAUGUCGUUGCAUAGUAUUUAUGUUA,0.137 ± 0.04
14,UCCUGCUACUCGUUGCAUAGUAUUUUCAAA,0.0428 ± 0.014
15,UCCUGGAUGUCGAACCAUAGUAUUUGAGUUA,< 0.0001
16,UCCUGGAUGUCGAUGGAUAGUAUUUAGUAA,0.00684 ± 0.0036
17,UCCUGGAACAGCUACGAUAGUAUUUAGUUA,0.147 ± 0.011
18,UCCUGGUACAGCUUGGAUUGUAUUUAGUUA,0.0395 ± 0.013
19,UCCUGGAUGUGCUUGCAUAGUAUUUUCUUA,0.00861 ± 0.005

row,Sequence,pre-steady-state target cleavage rate
1,UCCUGGAUCAGCUUCCAUAGAAUUUAGUUA,0.0103 ± 0.0054
2,UCCUGGAUGUCCUUGCAUAGUAUAAUGUUA,0.0286 ± 0.011
3,UCCUGGAACAGCUUGCAUAGUAUUAUCAAA,0.0521 ± 0.017
4,UCCUGGUACAGCUUGGUAAGUAUUUAGAAA,0.0185 ± 0.0092
5,UCCUGGAUGAGCUUGCAUAGUAUAUAGAAA,0.00651 ± 0.005
6,UCCUGGAUGUCCUUGCAUAGUAUUAACUUA,0.0115 ± 0.0049
7,UCCUGGAUGAGCUUGCAUAGUAUAUAGUAA,0.163 ± 0.039
8,UCCUCCUACAGCUUGCAUAGUAAAUAGUAA,0.119 ± 0.025
9,UCCUGGAUGUCCAUGCAUUGUAUUUAGUUA,0.0108 ± 0.0042
10,UCCUGGAUGUCCUUGCAUAGUAUUAAGAUA,0.00928 ± 0.0043
11,UCCUGGAUGUCCUACGAUAGUAUUUAGUUA,0.007 ± 0.004
12,UCCUCCUACAGCUUGCAUAGUAAAUUCAAA,0.125 ± 0.03
13,UCCUGGAACAGCUUGCAAUGUAUUUACAAA,0.0552 ± 0.017
14,UCCUGGAUGUCGAUGCCAUAGUAUUUAGUUA,0.00491 ± 0.0034
15,UCCUGGAUGUCCUUGGAAAGUAUUUAGUUA,0.0226 ± 0.0071
16,UCCUGGAUGUCGAAGACAUAGUAUUUAGUUA,0.0117 ± 0.0056
17,UCCUGGUACAGCUUGCUUAGUAUUUUGUUA,0.0736 ± 0.021
18,UCCUGGAACACCUUGCAUAGAAUUUAGUUA,0.0907 ± 0.036

# Same assay, conditions: auxiliary factor: none (no GTSF1)
row,Sequence,pre-steady-state target cleavage rate
1,UCCUGGUACAGCUUGCAUACUUUUUAGUUA,0.00598 ± 0.0037
2,UCCUGGAUGUCGAACGAUAGUAUAAUGUUA,< 0.0001
3,UCCUGGAUCAGCUACCAUAGUAUUUACAAA,< 0.0001
